For 58 compounds, inhibition results are on record in PubChem BioAssay AID485344 (National Center for Advancing Translational Sciences (NCATS), 2010).

Screen size: about 340,000 compounds; about 6,900 (2%) were called active. Rule as the data show it: active = inhibition above about 30%; inactive = below that, where a call was filed. Only a selection was taken, and actives are over-represented in it overall.

The test deals with D(2) dopamine receptor (Homo sapiens) (UniProt P14416). Description: HTS Assay for Allosteric Antagonists of the Human D2 Dopamine Receptor: Primary Screen for Antagonists. Also: 0% is about no effect. To be noted: HEK293 TREx D2 cells, calcium flux, dopamine EC80; at 10 µM; active compounds read high. In short, it runs like this: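 Read-out: kinetic calcium fluorescence (1 cycle/s) in inducible HEK293 T-REx D2 cells after an EC80 dopamine addition that followed 180 s compound preincubation. Loss of the dopamine response indicates antagonism.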
Sequence of D(2) dopamine receptor (Homo sapiens) (P14416 whole entry, looked up): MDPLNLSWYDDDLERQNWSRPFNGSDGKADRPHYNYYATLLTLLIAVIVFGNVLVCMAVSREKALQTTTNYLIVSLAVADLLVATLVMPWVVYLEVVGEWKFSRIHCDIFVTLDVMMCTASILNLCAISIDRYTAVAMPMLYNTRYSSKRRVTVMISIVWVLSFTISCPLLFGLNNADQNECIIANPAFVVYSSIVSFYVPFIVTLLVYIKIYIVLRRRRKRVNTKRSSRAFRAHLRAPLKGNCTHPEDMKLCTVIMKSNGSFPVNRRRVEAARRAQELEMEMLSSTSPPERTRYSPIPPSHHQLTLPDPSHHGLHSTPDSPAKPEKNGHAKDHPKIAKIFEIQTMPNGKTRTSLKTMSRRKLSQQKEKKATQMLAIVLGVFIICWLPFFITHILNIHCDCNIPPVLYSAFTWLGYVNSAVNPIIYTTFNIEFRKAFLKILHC
For orientation: Calcium assays in cells follow changes in intracellular calcium, usually with a dye or a luminescent sensor.
Regarding `O=C(Nc1cc(S(=O)(=O)N2CCOCC2)ccc1OCC(F)(F)F)c1ccc(N2CCCC2=O)cc1`, the inhibition is -14.2% (inactive). `Cc1cccc(CN2CCC(CNC(=O)Nc3ccc(F)c(Cl)c3)CC2)c1`: the inhibition is -7.23% (inactive). The value for `Cc1ccc(CN2CCN(/N=C/c3ccco3)CC2)c(C)c1` was -9.84% (inactive); that for `COc1ccc(C2=NN(C(=O)CSc3nc(=O)n4ccc(C)cc4n3)C(c3ccc(C)cc3)C2)cc1` (stereo not drawn) was -6.53% (inactive). The value for `OCCNCCOc1ccc(Cl)c(Cl)c1` was 33.4% (active); that for `CCN(C(=O)COC(=O)C1CCN(S(=O)(=O)c2ccc(C)c(C)c2)CC1)C1CCS(=O)(=O)C1` (stereo not drawn) was 10.6% (inactive).

`CCOC(=O)c1ccccc1NC(=O)COC(=O)C(Cc1c[nH]c2ccccc12)NC(C)=O` (stereo not drawn): the inhibition was -6.93% (inactive).

For `O=C(CCNS(=O)(=O)c1ccccc1)NCCCc1ccccc1`, the inhibition was 21% (inactive). For `O=C(c1cccs1)N1CCN(Cc2ccc3c(c2)OCO3)CC1`, the inhibition is 86.6% (active). The value for `O=C(Cc1ccc(S(=O)(=O)N2CCOCC2)s1)N1CCN(c2ccc(C(F)(F)F)cc2[N+](=O)[O-])CC1` was -7.45% (inactive). Turning to `N/C(=N\OC(=O)c1ccc2c(c1)OCO2)c1ccc(Br)cc1`, the inhibition was 46.1% (active).

With `O=C1CN(C(=O)CN2C(=O)NC3(CCCCC3)C2=O)c2ccccc2N1`, the inhibition is 3.68% (inactive).

Turning to `Oc1c(CN2CCN(c3ccc(F)cc3)CC2)cc(Cl)c2cccnc12`, the inhibition was 49.1% (active).

Consider `COc1ccc(CC(=O)Nc2c3c(nn2-c2cccc(Cl)c2)CS(=O)C3)cc1` (stereo not drawn), for which the inhibition is -9.37% (inactive). The value for `COc1ccc(N(CCC(=O)NCCc2ccccc2)S(=O)(=O)c2ccc(C)cc2C)cc1` was -18.2% (inactive); that for `C[C@@H](NC(=O)c1nc[nH]c1C(=O)N1CCN(C(=O)OC(C)(C)C)CC1)c1ccccc1` was 4.62% (inactive). For `Cc1cccc(C(=O)NNC(=O)CSc2nnc(C(C)C)n2C)c1`, the inhibition was 41.8% (active).

For `CCOC(=O)[C@H]1[C@H]2COc3ccc(Cl)cc3[C@@H]2N2C(=O)c3cc(C)ccc3NC(=O)[C@@]12C`, the inhibition was -4.21% (inactive). For the compound `Cc1ccc(CN2CCCOCCS2(=O)=O)cc1`, the inhibition was -5.42% (inactive). For the compound `COc1cc(OC)c2ccc(=O)oc2c1C(CCN1CCN(c2ccccc2)CC1)c1ccc2c(c1)OCO2` (stereo not drawn), the inhibition is 94% (active).

Take `Cc1cc(C)cc(NC(=O)COC(=O)c2cc(C)oc2C)c1`: the inhibition was -1.43% (inactive). As for `Clc1cccc(Cl)c1OCCOCCNCc1ccccc1`, the inhibition is 53% (active). The value for `COc1ccc(NC(=O)CSc2nc(C)cs2)cc1` was 7.3% (inactive); that for `COc1cccc(CNC(=O)C(=O)NCCC2CCCCN2S(=O)(=O)c2ccc(C)cc2)c1` (stereo not drawn) was -3.22% (inactive); that for `COCCn1c(C)cc(C(=O)CSc2ncnc3sc4c(c23)CCC4)c1C` was 9.53% (inactive). The value for `O=C(COC(=O)c1ccc(O)cc1O)NNC(=O)c1cccs1` was 13.6% (inactive); that for `O=C(Cn1c(=O)sc2ccccc21)Nc1ccc2c(c1)OCCO2` was -10.2% (inactive). The value for `O=C(Cn1c(N2CCN(C/C=C/c3ccccc3)CC2)nc2ccccc21)c1ccccc1` was 47.6% (active). Regarding `O=C(O)C(c1ccccc1)C1(O)CCCCC1` (stereo not drawn), the inhibition was 2.2% (inactive). As for `CCOc1ccc(CC(=O)NC2CCN(Cc3ccccc3)CC2)cc1`, the inhibition was 7.65% (inactive). In the case of `COc1cccc(C(=O)N2CCCC(CCC(=O)NCc3ccc(F)c(F)c3)C2)c1` (stereo not drawn), the inhibition was 34.4% (active). The value for `C=CCN(CC=C)CCOc1ccccc1[N+](=O)[O-]` was 6.41% (inactive); that for `CN1CCN(c2ccc(NC(=O)c3cc(Cl)c4c(c3)OCCO4)cc2)CC1` was -8.36% (inactive); that for `Cc1ccc(C)c(NC(=O)COC(=O)CSc2ccccc2)c1` was -6.28% (inactive). For the compound `Cc1ccc(C)c(N2CCN(C(=O)CCCCn3c(=O)[nH]c4ccccc4c3=O)CC2)c1`, the inhibition is -2.01% (inactive). Regarding `COc1ccc(Nc2ncnc3sc(-c4ccccc4)cc23)c(OC)c1`, the inhibition was -16.4% (inactive). The value for `Cc1ccc(S(=O)(=O)NCCNC(C)c2ccc(Br)cc2)cc1` (stereo not drawn) was -7.75% (inactive). The value for `O=c1c2ccccc2ccc2ccc(P(=O)(O)O)cc12` was 1.32% (inactive); that for `CCN1CCN(c2nc(Nc3cccc(F)c3)nc(N)c2[N+](=O)[O-])CC1` was 73.4% (active); that for `Cc1ccc(N2CC(C(=O)NCCS(=O)(=O)N3CCN(c4ccccc4)CC3)CC2=O)cc1` (stereo not drawn) was 8.52% (inactive).

For `O=C(c1ccc(Cl)cc1)c1ccc(OCC(O)CN2CCCCC2)cc1` (stereo not drawn), the inhibition was 11.7% (inactive). The value for `CCc1ccc(Nc2n[n+](-c3ccccc3)c(-c3cccc(Cl)c3Cl)s2)cc1` was 6.13% (inactive). With `CCCCC(=O)NNC(=S)NC(=O)C(c1ccccc1)c1ccccc1`, the inhibition was 40.2% (active). The value for `O=C1c2ccccc2C(=O)N1CCC#Cc1ccc2cc(C3(O)CCCCC3)oc(=O)c2c1` was -4.36% (inactive); that for `COc1ccc(Cl)cc1NC(=O)CNc1ccccc1F` was 0.751% (inactive). The value for `CC(C)(C)c1ccc(S(=O)(=O)N2CCN(C(=O)c3ccc4c(c3)C(=O)N(Cc3ccncc3)C4=O)CC2)cc1` was -6.14% (inactive); that for `CCN(CC(=O)Nc1c(F)cccc1F)C(=O)c1ccc(Sc2nncn2C)c([N+](=O)[O-])c1` was -7.81% (inactive). The value for `Cc1ccc(S(=O)(=O)N2[C@@H](c3cccc(Cl)c3)C(C(=O)O)=CC[C@H]2c2ccc(Cl)c(Cl)c2)cc1` was -1.92% (inactive). On to `COc1ccccc1C(=O)NCCC(=O)NC(C)CCc1ccccc1` (stereo not drawn), for which the inhibition is 3.51% (inactive). The value for `COc1ccccc1N1CCN(C(=O)C2Cc3ccccc3CN2C(=O)c2ccco2)CC1` (stereo not drawn) was -23.2% (inactive). The value for `COc1ccc(-c2cc(C(=O)NCCCn3ccnc3)no2)cc1` was 3.91% (inactive); that for `CN(CC(=O)Nc1ccc(F)c(F)c1F)C(=O)Cn1cnc2c1c(=O)n(C)c(=O)n2C` was 2.66% (inactive); that for `CCOC(=O)C1CCCN(C(=O)COc2ccc(N(C)S(=O)(=O)c3ccc(C)cc3)cc2)C1` (stereo not drawn) was 15.8% (inactive). The value for `O=C(Nc1ccccc1)c1nnsc1S(=O)(=O)c1ccc(Cl)cc1` was 35.7% (active).

For the compound `O=C(COC(=O)C1(c2ccc(F)cc2)CCCC1)N1CCNC1=O`, the inhibition is 7.82% (inactive). With `Cc1ccc(Cl)c(OCC(=O)N2CCc3ccccc3C2)c1`, the inhibition was 2.48% (inactive).

As to `COc1ccc(CC(=O)OC(C)C(=O)Nc2ccc(S(N)(=O)=O)cc2)cc1` (stereo not drawn), the inhibition was -2.4% (inactive).

On to `O=C(NCC(c1cccs1)N1CCOCC1)c1cc(Cl)ccc1[N+](=O)[O-]` (stereo not drawn), for which the inhibition was 11.5% (inactive).

Usually inhibition stands for the relative decrease from the control value, in per cent.
